# Experimental data: publication PMC5540273 (PLoS ONE, 2017)
# What was measured:
# Settings in all cases: concentration: 1 μM, replicates: in singlicate; n = 1
# NEK6 = test system: NEK6
# NEK7 = test system: NEK7
# NEK9 = test system: NEK9
# NIK = test system: T1, NIK
# T1 construct: gene MAP3K14
# NIM1 = test system: T2, NIM1
# T2 construct: gene MGC42105
# NLK = test system: NLK
# OSR1 = test system: T3, OSR1
# T3 construct: gene OXSR1
# PAK1 = test system: PAK1
# PAK2 = test system: PAK2
# PAK3 = test system: PAK3
# PAK4 = test system: PAK4
# PAK6 = test system: PAK6
# PAK7 = test system: PAK7
# PCTK1 = test system: T4, PCTK1
# T4 construct: gene CDK16
# PCTK2 = test system: T5, PCTK2
# T5 construct: gene CDK17
# PCTK3 = test system: T6, PCTK3
# T6 construct: gene CDK18
# PDGFRA = test system: PDGFRA
# PDGFRB = test system: PDGFRB
# PDPK1 = test system: PDPK1
# PFTAIRE2 = test system: PFTAIRE2
# 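Note: KINOMEscan kinase panel screen.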
Structure (SMILES),%Inh (NEK6) [%],%Inh (NEK7) [%],%Inh (NEK9) [%],%Inh (NIK) [%],%Inh (NIM1) [%],%Inh (NLK) [%],%Inh (OSR1) [%],%Inh (PAK1) [%],%Inh (PAK2) [%],%Inh (PAK3) [%],%Inh (PAK4) [%],%Inh (PAK6) [%],%Inh (PAK7) [%],%Inh (PCTK1) [%],%Inh (PCTK2) [%],%Inh (PCTK3) [%],%Inh (PDGFRA) [%],%Inh (PDGFRB) [%],%Inh (PDPK1) [%],%Inh (PFTAIRE2) [%]
CC(=O)Nc1ccc(COc2ccc(Nc3ccnc4cc(-c5ccccn5)ccc34)cc2)cc1.Cl [GW440148],0,0,20,0,23,0,0,15,0,22,0,13,15,1,17,18,99.1,100,0,26
NS(=O)(=O)CCc1cccc(Nc2nccc(-c3c(-c4cccc(NC(=O)c5c(F)cccc5F)c4)nn4ccccc34)n2)c1 [GSK336735],8,11,57,4,15,84,10,26,12,36,0,16,4,10,0,23,90.1,100,1,25
O=C(Nc1cccc(-c2nn3ncccc3c2-c2ccnc(Nc3cccc(C(F)(F)F)c3)n2)c1)c1c(F)cccc1F [GSK299495],0,0,0,0,25,70,23,0,0,10,0,0,0,6,0,23,0,99.7,0,0
CCc1ccnc(/C=C/c2n[nH]c3cc(Sc4ccccc4C(=O)NC)ccc23)c1,0,0,0,0,0,0,0,0,0,0,3,0,0,10,0,2,99.8,100,0,0
Cn1cc(-c2ccc3c(c2)CCN3C(=O)Cc2ccccc2Cl)c2c(N)ncnc21 [GSK2608885],3,17,33,8,7,86,10,44,13,28,0,13,23,7,0,0,78,99.9,23,14
O=C(NCCCN1CCOCC1)c1cccc(Nc2nccc(Nc3ccc(Oc4ccccc4)cc3)n2)c1 [GW663929],15,28,28,3,28,27,0,9,15,0,9,7,12,0,22,12,46,99.6,9,18
Cc1c(Cn2c(C)nn3c(=O)cc(N4CCOC(C)C4)nc23)cccc1C(F)(F)F (stereo not shown) [GSK2344444],0,1,14,12,3,0,23,0,0,20,0,0,0,6,0,8,0,18,8,16
Cc1cccc(Cn2ccn3c(=O)cc(N4CCOCC4)nc23)c1 [GSK2297542],2,0,15,0,8,15,19,18,25,3,25,53,22,6,16,19,0,40,11,27
COc1ccc(COc2cc(-n3cnc4ccccc43)sc2C(N)=O)cc1 [GSK1024304],0,0,5,10,28,0,14,1,4,1,0,0,5,0,0,11,0,31,3,17
N#Cc1ccc(-c2cc(-c3c[nH]nc3-c3ccccn3)ccn2)cc1 [GW693028],0,0,0,18,35,16,4,8,9,0,0,0,11,0,0,33,0,7,0,0
O=C(c1ccc(-c2cc(-c3c[nH]nc3-c3ccccn3)ccn2)cc1)N1CCOCC1 [GW812171],2,0,0,32,0,0,0,7,0,0,6,0,0,0,0,0,0,0,0,0
CN1c2ccc(CNc3ccc(F)cc3)cc2-c2c(cnn2C)S1(=O)=O,0,0,0,0,0,0,0,0,14,0,0,0,0,0,0,0,0,0,12,0
Cc1cccc(-c2nc(Nc3ccc4ncsc4c3)c3ccccc3n2)n1 [GW867588],8,0,0,0,17,14,0,0,45,19,8,0,8,0,0,0,33,0,0,0
Cc1c2ccc(N(C)c3ccnc(Nc4cccc(S(N)(=O)=O)c4)n3)cc2nn1Cc1ccccc1.Cl.Cl [GW787226],0,0,0,0,0,5,0,32,49,28,0,0,10,0,0,4,99.7,100,0,0
N#Cc1c(N2CCOCC2)sc(-c2ccn[nH]2)c1-c1ccc(Cl)cc1,17,0,0,8,54,0,0,10,17,27,15,29,0,0,0,7,3,12,0,0
C[C@@H](Oc1cc(-n2cnc3ccc(NC(=O)NC(C)(C)C)cc32)sc1C(N)=O)c1ccccc1Cl [GSK346294],0,4,16,21,19,19,18,15,14,15,0,2,29,0,9,14,4,22,0,11
Nc1nccc(-c2c(-c3ccc(F)cc3)ncn2C2CCN(CC(F)(F)F)CC2)n1 [SB-236560],0,0,20,13,50,60,0,0,0,100,16,0,0,1,0,0,3,0,0,23
COc1cc2c(cc1OCCN1CCN(C)CC1)ncc1c3ccc(C#N)cc3[nH]c21,7,0,0,76,64,0,0,24,39,0,7,18,4,0,12,4,97.7,94.7,0,58
NS(=O)(=O)c1cccc(-c2ccc3ncc(N4CCOCC4)nc3c2)c1 [GSK1535721],0,0,0,0,0,8,0,17,0,0,5,0,26,0,18,0,21,21,0,5
Cc1nnc(-c2ccc3occ(-c4ccc(C(C)O)cc4)c3c2)o1 (stereo not shown),4,0,0,0,0,2,25,14,16,23,10,11,1,18,11,1,0,8,0,0
